Here are results for 18 compounds from PubChem BioAssay (Tox21).

Inconclusive results are not listed. Activity calls are given as the source filed them. The call rests on the fitted dose curve; in most records, active means well fitted curve in the direction sought with a large enough effect in the repeat runs; inconclusive means weak or mixed curves; inactive means no such curve, though single readings can be large; an effect the other way counts as inactive or inconclusive.

The nature of assay [1]: qHTS RealTime-Glo MT Cell Viability Assay in HEK293 cells - 0 hour (AID 1224880). Further: top concentration of the series differs between compounds; nearly all actives have a fitted effect of over 45% in size. In a few lines:
(§1)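 Measured as luminescence from the same continuously cultured HEK293 wells at successive time points (0, 8, 16, 24, 32, 40 h) after compound addition. Reagent present from seeding; dosing at 5 h; incubation 37 C.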

Assay [2] is described as follows: A CellTox Green Cytotoxicity Assay to monitor cytotoxicity in HepG2 cells - 0 hour (AID 1224882). Further: nearly all actives have a fitted effect of over 35% in size. Further: potency means the concentration at half of the fitted maximal effect. In a few lines: (§2)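 Fluorescent DNA-binding dye, 600 HepG2 cells/well, 5 h preincubation then compound in DMSO; same plates read at 0–40 h, 37 C.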
The nature of assay [3]: A CellTox Green Cytotoxicity Assay to monitor cytotoxicity in HEK293 cells - 8 hour (AID 1224884). Further: nearly all actives have a fitted effect of over 35% in size. Further: potency means the concentration at half of the fitted maximal effect. In a few lines:
(§3)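 Homogeneous no-lysis format: HEK293 cell suspension mixed with CellTox Green reagent, seeded, incubated 5 h at 37 C/5% CO2, then dosed by pintool with compound in DMSO.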

Assay [4] can be described thus: qHTS RealTime-Glo MT Cell Viability Assay in HepG2 cells - 16 hour (AID 1224885). Further: nearly all actives have a fitted effect of over 50% in size. In a few lines: (§4)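 HepG2 suspension premixed with RealTime-Glo reagents is plated at 600 cells per well and left 5 h at 37 C/5% CO2. Compounds in DMSO then go in, and bioluminescence reflecting viable cell number is recorded over 40 h.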
Assay [5] can be described thus: qHTS RealTime-Glo MT Cell Viability Assay in HEK293 cells - 24 hour (AID 1224886). Further: nearly all actives have a fitted effect of over 50% in size. Further: potency means the concentration at half of the fitted maximal effect. In a few lines: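 Reads taken at 0, 8, 16, 24, 32 and 40 h from the same wells. HEK293 cells (600/well) carried RealTime-Glo reagents from seeding, with compound added after a 5 h settle at 37 C.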
Assay [6] is described as follows: qHTS RealTime-Glo MT Cell Viability Assay in HEK293 cells - 8 hour (AID 1224887). Further: nearly all actives have a fitted effect of over 50% in size. Further: potency means the concentration at half of the fitted maximal effect. In a few lines:
as §1

Assay [7] is described as follows: A CellTox Green Cytotoxicity Assay to monitor cytotoxicity in HEK293 cells - 16 hour (AID 1224888). Further: nearly all actives have a fitted effect of over 35% in size. In a few lines:
as §3

Assay [8] is described as follows: qHTS RealTime-Glo MT Cell Viability Assay in HepG2 cells - 0 hour (AID 1224889). Further: nearly all actives have a fitted effect of over 50% in size. In a few lines:
as §4

Assay [9] in a line: A CellTox Green Cytotoxicity Assay to monitor cytotoxicity in HEK293 cells - 32 hour (AID 1224881). Further: nearly all actives have a fitted effect of over 40% in size. Further: potency means the concentration at half of the fitted maximal effect. In a few lines: as §3
The nature of assay [10]: A CellTox Green Cytotoxicity Assay to monitor cytotoxicity in HepG2 cells - 32 hour (AID 1224883). Further: nearly all actives have a fitted effect of over 50% in size. Further: potency means the concentration at half of the fitted maximal effect. In a few lines: as §2

For `CC1C(C)(C)C2=C(C(=O)CCC2)C1(C)C` (stereo not drawn), the Potency entry in assay [1], in assay [2], in assay [3], in [4], in assay [5] and in assay [6] was “inactive” throughout. For the same compound, the Potency result in [7] and in assay [8] was “inactive” in each case.

In the case of `CCCCCCCCCCCC(=O)OCC(O)CO` (stereo not drawn), the Potency result in assay [1], in [9], in [10], in assay [3], in assay [4] and in assay [5] was “inactive” in each case. In addition, the Potency result in assay [7] and in assay [8] was “inactive” throughout.

With `[Cl][Nd]([Cl])[Cl]`, the Potency result in [1], in assay [9], in assay [10], in assay [3], in assay [4] and in assay [5] was “inactive” throughout. Also, the Potency result in assay [7] and in assay [8] was “inactive” throughout.

Regarding `CC[C@H]1OC(=O)[C@H](C)[C@@H](O[C@H]2C[C@@](C)(OC)[C@@H](O)[C@H](C)O2)[C@H](C)[C@@H](O[C@@H]2O[C@H](C)C[C@H](N(C)C)[C@H]2O)[C@](C)(O)C[C@@H](C)C(=O)[C@H](C)[C@@H](O)[C@]1(C)O`, the Potency result in assay [1], in assay [9], in assay [10], in assay [4], in [5] and in assay [6] was “inactive” in each case. For the same compound, the Potency result in [7] and in assay [8] was “inactive” throughout.

As for `O=C(O)CCC(=O)c1ccc(-c2ccccc2)cc1`, the Potency entry in assay [1], in [9], in assay [10], in [4], in assay [5] and in assay [6] was “inactive” throughout. For the same compound, the Potency result in assay [7] is “inactive”.

For `CC(CN(CCN(CC(C)OCCO)CC(C)OCCO)CC(C)OCCO)OCCO` (stereo not drawn), the Potency result in assay [1], in [2], in [3], in [4], in assay [7] and in [8] was “inactive” in each case. In addition, the Potency in [5] was 23.7 µM (active).

Regarding `O=C(CCS)OCC(COC(=O)CCS)(COC(=O)CCS)COC(=O)CCS`, the Potency result in [1], in assay [9], in assay [10], in assay [3], in [4] and in [7] was “inactive” throughout. Moreover, the Potency result in [8] is “inactive”.

With `COc1ccc(-c2cc(=S)ss2)cc1`, the Potency entry in assay [1], in assay [9], in [10], in [3], in assay [4] and in [5] was “inactive” each time. Also, the Potency result in [7] and in [8] was “inactive” each time.

Consider `CCCCCCCCCCCCCOS(=O)(=O)O`, for which the Potency result in assay [1], in assay [2], in [3], in assay [4], in [5] and in [6] was “inactive” throughout. The Potency result in assay [7] and in assay [8] was “inactive” each time.

Turning to `CC(=O)C(=O)CC(C)C`, the Potency entry in [9], in [2], in assay [10], in assay [3], in assay [4] and in assay [5] was “inactive” in each case. The Potency entry in assay [6], in [7] and in assay [8] was “inactive” throughout.

Consider `CCCCCCC(O)CCOC(C)=O` (stereo not drawn), for which the Potency result in [9], in assay [2], in assay [10], in [3], in assay [4] and in assay [5] was “inactive” throughout. In addition, the Potency entry in assay [6], in assay [7] and in [8] was “inactive” in each case.

Take `NC(=O)CCCCC(N)=O`: the Potency entry in assay [9], in assay [2], in assay [10], in assay [3], in [4] and in assay [5] was “inactive” each time. Moreover, the Potency result in assay [6] and in assay [7] was “inactive” each time.

For the compound `COc1ccc(-c2cc(C(F)F)nn2-c2ccc(S(N)(=O)=O)cc2)cc1F`, the Potency result in assay [1], in [9], in assay [10], in [3], in [4] and in assay [7] was “inactive” each time. For the same compound, the Potency result in assay [8] is “inactive”.

With `O=C(O)CCC(=O)OC[C@@H](NC(=O)C(Cl)Cl)[C@H](O)c1ccc([N+](=O)[O-])cc1`, the Potency entry in [1], in assay [4] and in assay [5] was “inactive” throughout. Further, the Potency was 19 µM (active) in assay [2], 12 µM (active) in [10] and 21.3 µM (active) in [3].

Consider `O=C(/C=C/c1ccc([N+](=O)[O-])cc1)c1ccccc1`, for which the Potency entry in assay [1], in assay [3], in assay [7] and in assay [8] was “inactive” in each case. For the same compound, the Potency was 17.4 µM (active) in assay [9], 21.9 µM (active) in assay [10] and 31 µM (active) in [5].

As to `CCCCCCCC(=O)Oc1c(Br)cc(C#N)cc1Br`, the Potency result in assay [1], in assay [10], in assay [3] and in assay [7] was “inactive” in each case. In [5], the Potency was 38.8 µM (active).

As to `C[C@@H]1C[C@H]2[C@@H]3CCC4=CC(=O)C=C[C@]4(C)[C@@]3(F)[C@@H](O)C[C@]2(C)[C@@]1(O)C(=O)COP(=O)(O)O`, the Potency entry in [1], in assay [9], in [10], in [3], in [5] and in assay [6] was “inactive” in each case. For the same compound, the Potency result in [7] was “inactive”.

`CO[C@@H]1[C@@H](OC)[C@H](C)[C@@](O)(CC(=O)O)O[C@H]1[C@H](C)[C@H]1O[C@@]2(CC[C@@](C)([C@H]3CC[C@@](C)([C@@H]4O[C@@H]([C@H]5O[C@](C)(O)[C@H](C)C[C@@H]5C)C[C@@H]4OC4C[C@H](OC)[C@@H](OC)[C@H](C)O4)O3)O2)C[C@H](O)[C@H]1C` (stereo partly drawn): the Potency result in assay [1], in assay [3] and in assay [7] was “inactive” in each case. Besides, the Potency in assay [10] was 9.52 µM (active); in assay [5] it was 3.38 µM (active); in assay [6], 8.49 µM (active).
